GLP-1R inv ag = qHTS of GLP-1 Receptor Inverse Agonists (Inhibition Mode). Glucagon-like peptide 1 receptor (Homo sapiens), P43220. HEK293 GLP-1R CRE-luciferase, luminescence, 24 h; GLP-1R form is constitutively active. Potency, µM (titrated, usually from 38.3 µM), for inactives: at the highest dose activity change, negative = inhibition, most hits filed as inhibitors. 410,000 tested, 1.6% active; note: potency is the fitted concentration of half-maximal effect; % is set by controls: 0 for no effect and ±100 for the full control effect; nearly all actives have a fitted effect of over 55% in size
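Inverse agonists were sought by their lowering of basal cAMP reporter luciferase output in HEK293 cells stably carrying constitutively active human GLP-1R, after 24 h compound treatment.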
GLP-1R agonist = qHTS of GLP-1 Receptor Agonists. Potency, µM (doses to about 45.6 µM), inactives show at the top dose activation, actives largely listed as activators. 380,000 tested, 0.007% active. HEK293 GLP-1R CRE-luciferase, luminescence, 4-6 h; cells express a hypersensitive GLP-1R form. AID 624172, 2012. Glucagon-like peptide 1 receptor (Homo sapiens), P43220; note: potency is the fitted concentration of half-maximal effect; % of control where 0% means no effect
D3 ag = qHTS of D3 Dopamine Receptor Agonist: qHTS | D(3) dopamine receptor (Homo sapiens), P35462 | D3R DiscoveRx beta-arrestin cells, luminescence, 90 min | max activation, % | 410,000 tested, 0.58% active | AID 652048, 2013; in the data active = max activation above about 30%; note: 0% is about no effect
Target sequence (P35462 whole entry, looked up): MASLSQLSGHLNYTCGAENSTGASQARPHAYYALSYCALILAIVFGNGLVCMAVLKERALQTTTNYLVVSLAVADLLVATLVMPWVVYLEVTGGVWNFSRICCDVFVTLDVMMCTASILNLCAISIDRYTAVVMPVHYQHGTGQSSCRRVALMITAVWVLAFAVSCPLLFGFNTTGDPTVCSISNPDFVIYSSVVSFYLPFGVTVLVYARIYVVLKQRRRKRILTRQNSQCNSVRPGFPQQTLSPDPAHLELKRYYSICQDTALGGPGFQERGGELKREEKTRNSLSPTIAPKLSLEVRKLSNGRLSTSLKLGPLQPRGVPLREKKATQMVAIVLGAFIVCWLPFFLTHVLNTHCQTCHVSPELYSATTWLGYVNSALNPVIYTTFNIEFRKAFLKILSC
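Agonist-mode cell screen: cells plated at 1500/well and incubated overnight at 37 °C, then exposed to library compounds for 90 min at 37 °C. Detection reagent was added for 30–60 min at room temperature, and luminescence was read.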
DRD3 antagonist = qHTS of D3 Dopamine Receptor Antagonist: qHTS; AID 652054, 2013; D3R cells, DiscoveRx beta-arrestin luminescence, antagonist mode; active compounds read low; 360,000 tested, 2.5% active; max response, negative = inhibition, %; in the data active = max response below about -50%; inconclusive = no clear call, values can overlap the other calls; note: % is set by controls: 0 for no effect and ±100 for the full control effect
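Cells expressing the human receptor were seeded at 1500 cells/well, incubated overnight at 37 degrees C in 5% CO2, then exposed to library compounds with dopamine controls for 90 minutes at 37 degrees C before luminescent detection.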
GLP1R cytotox = qHTS of GLP-1 Receptor Inverse Agonists: Cytotox Screen | Potency, µM (series often up to 38.3 µM), for the others: top-dose activity change, negative = inhibition, usual class: inhibitors | HEK293 cAMP-luciferase reporter cells, luminescence, 24 h | AID 624418, 2012 | 410,000 tested, 0.13% active;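 note: loss of luciferase light is scored as toxicity; potency is the fitted concentration of half-maximal effect; % is set by controls: 0 for no effect and ±100 for the full control effect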
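Luminescence readout: signal drop marks cytotoxicity. Plated cells grew 12 h at 37 °C, 5% CO2, received 23 nL compound for 24 h, then got luciferase reagent, read after 12 min at RT.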
ClpP mod = qHTS Assay for Activators of ClpP; ATP-dependent Clp protease proteolytic subunit (Bacillus subtilis (strain 168)), P80244; purified B. subtilis ClpP, FRET peptide cleavage, 20 min; Potency, µM (top dose mostly 57.5 µM), for inactives: at the top dose activity change, negative = active; 340,000 tested, 1.9% active; AID 651965, 2013; active = well fitted falling curve with a large enough effect; inconclusive = small, poorly fitted or top-dose-only effect; inactive = no such curve, though single readings can be large or run the other way; note: potency is the fitted concentration of half-maximal effect; the source files actives as falling curves though it sought activators and does not explain the sign; nearly all actives have a fitted effect of over 65% in size
Target sequence (P80244 whole entry, looked up): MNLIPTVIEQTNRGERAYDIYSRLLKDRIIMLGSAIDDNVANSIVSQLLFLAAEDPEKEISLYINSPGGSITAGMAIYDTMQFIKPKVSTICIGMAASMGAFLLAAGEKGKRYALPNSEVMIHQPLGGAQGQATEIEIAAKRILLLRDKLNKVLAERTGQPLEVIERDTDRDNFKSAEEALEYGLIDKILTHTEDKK
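Purified B. subtilis ClpP, 10 microg/mL final in Tris/HCl pH8 with KCl, BSA, glycerol and Tween-20, cleaved an Abz/nitrotyrosine-quenched decapeptide. Fluorescence (ex 320, em 430) was read at 0 and 20 min at room temperature. Delta was normalized to 5.8 microM ADEP and DMSO/no-enzyme controls.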
An asterisk follows results filed as active; ? = inconclusive; · = no result given; ! = a repeat was not active; [ ] = dose if it differs, or a comment. Most compounds without a hit are left out; they make up all but 5.7% or so of the library. Unless noted, calls come from the whole dose curve; as a rule, active = well fitted curve in the direction sought with a large enough effect; inconclusive = small, poorly fitted or top-dose-only effect, or another doubt; inactive = no such curve, though single readings can be large; an effect the other way counts as inactive or inconclusive.

SMILES | GLP-1R inv ag | GLP-1R agonist | D3 ag | DRD3 antagonist | GLP1R cytotox | ClpP mod
Cc1ccc(NC(=O)Cn2c(-c3cncs3)nc3ccccc32)c(Br)c1 | 10% | · | 1 | · | -4% | -18%
C/C(=C(/CCOC(=O)c1ccccc1)SS/C(CCOC(=O)c1ccccc1)=C(\C)N(C=O)Cc1cnc(C)nc1N)N(C=O)Cc1cnc(C)nc1N | · | -4% | · | · | · | ·
C=CCn1c(SCc2ccc(C(=O)Nc3nccs3)cc2)nnc1-c1ccc(C)c(Cl)c1 | 4.5µM* | -6% | 14 | 25 | ? | -27%
Cc1ccc[n+](CC(=O)c2cc3ccccc3oc2=O)c1 | -10% | -3% | 1 | 17 | -9% | ?
O=C(OCc1nnc(-c2ccccc2)o1)c1ccc(S(=O)(=O)NCc2ccco2)cc1 | 9% | 5% | -5 | -78* | 7% | -4%
CC1(C)CC(N=c2cc(-c3ccccc3)oc3ccc(Cl)cc23)CC(C)(C)N1 | 3.5µM* | -3% | -15 | -17 | -25% | 5%
Cc1cc(C)c2c(c1)-c1cc(C)nn1C(c1ccc3c(c1)OCO3)N2 (configuration not stated) | 0% | 9% | 14 | 76 | 1% | 32µM*
COc1ccc(C(C(=O)NC2CCCC2)n2c(CSCCOc3ccccc3)nc3ccccc32)cc1 (configuration not stated) | -8% | · | -21 | -20 | 4% | -2%
COc1ccc(NC(=O)c2cn(CC(C)C)c(=O)c3cc(OC)c(OC)cc23)cc1Cl | 30% | 2% | 5 | · | 13% | -5%
CN(C)S(=O)(=O)N(CC(=O)NCCSCc1ccc(Cl)cc1Cl)c1ccccc1 | ? | 19% | 0 | · | 2% | 0%
CNc1ccc(-c2cccc([N+](=O)[O-])c2)cn1 | 31% | 14% | -8 | -59* | 2% | -6%
CC1(c2nc3ccccc3[nH]2)CCC2=Nc3ccccc3CN21 (configuration not stated) | 7% | -3% | -13 | -14 | -1% | 0%
Cc1ccc(C)c(C(=O)c2c(N)c(-c3nc(-c4ccc5c(c4)OCO5)cs3)c3ccccn23)c1 | 8% | · | -9 | · | 0% | 0%
CC(C)N(CC#CC(O)(c1ccccc1)c1ccccc1)CCO | -35% | 0% | 0 | 0 | -1% | 10%
COc1ccc(CNC2CCCc3ccccc32)cc1OC (configuration not stated) | ? | 3% | -24 | 4 | 0% | 5%
CCCCCCc1cc2cc(S(=O)(=O)c3ccc(F)cc3)c(=O)oc2cc1O | -13% | -31% | 49* | 12 | 281% | 28µM*
CN(C)c1ccc(C=O)cc1Cl | · | · | · | · | · | 0%
CCCS(=O)(=O)N1CCCC(C(=O)c2cccc(Cl)c2)C1 (configuration not stated) | -22% | 12% | -10 | -68* | 1% | ?
O=C(C(Cc1ccccc1)N1C(=O)C2C3C=CC(C3)C2C1=O)N1CCCCC1 (configuration not stated) | 0% | 1% | 0 | -5 | 10% | 20µM*
CCc1ccccc1NC(=O)N1CC(C)Sc2ccccc21 (configuration not stated) | 11% | · | -9 | · | ? | -1%
COCCNC(=S)NC1CC2CCC(C1)N2Cc1ccccc1 (configuration not stated) | -26% | 5% | -12 | ? | -4% | ·
CC(C)Cc1nnc(NC(=O)CCC(=O)N2CCN(c3ccccn3)CC2)s1 | 3% | 6% | 3 | -12 | 4% | 25µM*
CCCOC(=O)c1c(NC(=O)/C=C/c2cnn(C)c2C)sc(C(=O)OCC)c1C | 5% | 3% | 20 | 36 | -4% | 4%
CCC(=O)N1CCN(c2nc(-c3ccccc3)c3c(c2C#N)CCCC3)CC1 | ? | 14% | -8 | -18 | 4% | 32µM*
Cc1ccc(C(CNC(=O)Nc2ccc(Cl)cc2)N2CCN(C)CC2)cc1 (configuration not stated) | 8.9µM* | -6% | -15 | -23 | 0% | -1%
SMILES | GLP-1R inv ag | GLP-1R agonist | D3 ag | DRD3 antagonist | GLP1R cytotox | ClpP mod
COc1ccc2nc(SCC(=O)N3CCN(c4ccc(F)cc4)CC3)c(C#N)cc2c1 | 45% | 3% | -7 | -58* | 7% | 1%
COc1ccc(-c2ccc(C(=O)NCc3ccc(N4CCN(C)CC4)cc3)c3occc23)c(C)c1 | ? | -6% | -23 | -7 | ? | -13%
Cn1c(NCC(O)c2ccccc2)nc2c1c(=O)n(Cc1ccc(Cl)c(Cl)c1)c(=O)n2C (configuration not stated) | 3.2µM* | -40% | 33* | ? | -10% | -4%
Cc1ccc2c(c1)CO[C@@]21O[C@H](CCO)C[C@H](O)[C@H]1O | 8% | 7% | 1 | ? | -4% | -1%
CCCOC1CCCN(C(=O)c2ccc(OC3CCN(C(=O)CCOC)CC3)cc2)C1 (configuration not stated) | 15% | -6% | 11 | 4 | -4% | -2%
COc1cccc(/C=N/NC(=O)C(C)n2nc(C)c([N+](=O)[O-])c2C)c1O (configuration not stated) | 1.8µM* | -3% | 6 | 19 | ? | 0%
Cc1n[nH]c(C)c1Sc1ccccc1[N+](=O)[O-] | -4% | 18% | 2 | 13 | 9% | ·
Cc1ccc(-c2cc(C(=O)O)n(Cc3ccccc3)n2)cc1 | 6% | · | 6 | · | 3% | -1%
O=C(Cn1c(-c2cccs2)cc2cc(Cl)ccc21)N1CCCCC1 | ? | · | 6 | · | -5% | 35µM*
CCc1ccccc1NC(=O)c1cc(S(=O)(=O)N(CC)c2ccccc2)ccc1F | 11µM* | · | 3 | · | 0% | -2%
CCCC(=O)N(Cc1cc(=O)[nH]c2ccccc12)c1cccc(C)c1 | -14% | 8% | -13 | -14 | -1% | -2%
Cc1cc(C)[n+]2n1C(=O)C(c1ccccc1)=C2[O-] | 12% | 4% | 50*! | -13 | -1% | -2%
COc1cccc(Nc2nc(-c3cccs3)nc3ccccc23)c1 | 11µM* | 27% | 2 | 10 | -5% | ·
Cc1ccc(-c2cc(-c3ccc(F)cc3)c(C#N)c(N)n2)o1 | 13% | 5% | -8 | 11 | 22% | ·
CN(C)c1ccc(C=c2c3ccccc3n3c2cc(-c2ccccc2)[n+]3C)cc1 | ? | -28% | -11 | ? | ? | 2%
COc1ccccc1N1CCN(CC(=O)Nc2cccc(F)c2)CC1 | ? | 1% | -25 | 0 | -15% | 4%
Clc1ccc(CSc2ncnc3c2ncn3C2CCCCO2)cc1 (configuration not stated) | 11µM* | 31% | -2 | 8 | 0% | ·

Bioassay records: PubChem, National Center for Advancing Translational Sciences (NCATS)
